From the supplement of paper PMC9446081
± gives the standard deviation of the averaged measurements.

Biological target: MurC (UniProt C4ZRI6)
Experiment: relative enzymatic activity vs untreated control (fraction); higher = less inhibition
Details: 100 µM; incubation time: 2 h at 37 C
Procedure: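 In vitro enzymatic inhibition assays (ProFoldin kits) for 12 purified essential E. coli enzymes or complexes, each treated with 218 active antibacterial compounds at 100 µM for 2 h at 37°C. Read-outs were fluorescence or absorbance (phosphate detection, dye binding), converted to activity via standard curves and expressed relative to untreated DMSO controls.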

MurC, sequence (C4ZRI6 whole entry, looked up): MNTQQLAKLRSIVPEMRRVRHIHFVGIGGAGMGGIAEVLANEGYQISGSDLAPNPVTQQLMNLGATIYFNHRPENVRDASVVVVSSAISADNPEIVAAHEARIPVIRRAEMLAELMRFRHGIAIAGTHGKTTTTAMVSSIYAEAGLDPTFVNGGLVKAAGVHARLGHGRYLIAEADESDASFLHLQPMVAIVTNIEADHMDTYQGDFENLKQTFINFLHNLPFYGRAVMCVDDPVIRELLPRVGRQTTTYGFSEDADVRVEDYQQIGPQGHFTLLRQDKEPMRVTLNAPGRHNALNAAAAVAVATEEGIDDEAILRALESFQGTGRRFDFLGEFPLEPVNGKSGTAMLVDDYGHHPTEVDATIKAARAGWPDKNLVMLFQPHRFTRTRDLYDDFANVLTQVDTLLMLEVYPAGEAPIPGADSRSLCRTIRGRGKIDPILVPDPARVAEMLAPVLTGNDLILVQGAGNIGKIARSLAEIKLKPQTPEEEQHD

Question: Which relative enzymatic activity does the source give for `COC1=C(OC)C(=O)C(CCCCCCCCCC[P+](c2ccccc2)(c2ccccc2)c2ccccc2)=C(C)C1=O` here?
Answer: 0.344 ± 0.24

Question: With `Cc1cc(O)c(C(=O)NC(C(=O)NC2C(=O)N3C(C(=O)O)=C(CSc4nnnn4C)CSC23)c2ccc(O)cc2)cn1` (stereo not given) as the compound, how does the relative enzymatic activity read?
Answer: 0.971 ± 0.12

Question: For `CC(=O)On1cc(F)c(=O)[nH]c1=O`, which relative enzymatic activity is on record?
Answer: 1.07 ± 0.079

Question: How did the relative enzymatic activity turn out when `O=C(Cn1cnnn1)NC1C(=O)N2C(C(=O)O)=C(CSc3nncs3)CSC12` (stereo not given) was run?
Answer: 1.06 ± 0.098

Question: Which relative enzymatic activity does the source give for `C[C@H]1[C@H](NC(=O)/C(=N\OC(C)(C)C(=O)O)c2csc(N)n2)C(=O)N1S(=O)(=O)O` here?
Answer: 1.29 ± 0.45

Question: Which relative enzymatic activity does the source give for `CN1CCN(c2c(F)cc3c(=O)c(C(=O)O)cn(CCF)c3c2F)CC1` here?
Answer: 1.02 ± 0.011

Question: Which relative enzymatic activity does the source give for `CCCCCCCCCCCCCCCC[N+](C)(C)C` here?
Answer: 0.568 ± 0.56

Question: With `CC1c2cccc(O)c2C(=O)C2=C(O)C3(O)C(=O)C(C(N)=O)=C(O)C(N(C)C)C3C(O)C21.Cl` (stereo not given) as the compound, how does the relative enzymatic activity read?
Answer: 1.02 ± 0.027

Question: With `CCCN1C[C@H](C)[C@@H](O)[C@](C)(O)[C@@H](CC)OC(=O)[C@H](C)[C@@H](O[C@H]2C[C@@](C)(OC)[C@@H](O)[C@H](C)O2)[C@H](C)[C@@H](O[C@@H]2O[C@H](C)C[C@H](N(C)C)[C@H]2O)[C@](C)(O)C[C@H]1C` as the compound, how does the relative enzymatic activity read?
Answer: 1.02 ± 0.024

Question: With `N[C@@H]1CN(c2c(F)cc3c(=O)c(C(=O)O)cn([C@@H]4C[C@@H]4F)c3c2Cl)CC12CC2` as the compound, how does the relative enzymatic activity read?
Answer: 0.971 ± 0.044

Question: Which relative enzymatic activity does the source give for `NCCONC(=O)[C@@H]1CC[C@@H]2CN1C(=O)N2OS(=O)(=O)O` here?
Answer: 0.944 ± 0.034

Question: How did the relative enzymatic activity turn out when `O=C(O)c1cn(C2CC2)c2cc(N3CCC(O)(COc4ccc(N5C[C@H](CO)OC5=O)cc4F)CC3)c(F)cc2c1=O` was run?
Answer: 1.38 ± 0.025

Question: Which relative enzymatic activity does the source give for `O=C([O-])C1=C(CSc2nnnn2CS(=O)(=O)[O-])CSC2C(NC(=O)C(O)c3ccccc3)C(=O)N12.[Na+].[Na+]` (stereo not given) here?
Answer: 1.25 ± 0.052

Question: For `CCn1cc(C(=O)O)c(=O)c2cc(F)c(N3CCN(C(=S)Nc4cc(C(F)(F)F)ccc4Cl)CC3)cc21`, which relative enzymatic activity is on record?
Answer: 1.07 ± 0.069

Question: For `C[C@H]1COc2c(C3(N)CC3)c(F)cc3c(=O)c(C(=O)O)cn1c23`, which relative enzymatic activity is on record?
Answer: 1.01 ± 0.03

Question: With `Cc1c(N)nc([C@H](CC(N)=O)NC[C@H](N)C(N)=O)nc1C(=O)N[C@H](C(=O)N[C@H](C)[C@@H](O)[C@H](C)C(=O)N[C@H](C(=O)NCCc1nc(-c2nc(C(=O)NCCCNCCCCN)cs2)cs1)[C@@H](C)O)[C@@H](O[C@@H]1O[C@@H](CO)[C@@H](O)[C@H](O)[C@@H]1O[C@@H]1O[C@H](CO)[C@@H](O)[C@H](OC(N)=O)[C@@H]1O)c1c[nH]cn1` as the compound, how does the relative enzymatic activity read?
Answer: 1.006 ± 0.0098

Question: For `COC1=C(N)C(=O)c2nc(-c3nc(C(=O)O)c(C)c(-c4ccc(OC)c(OC)c4O)c3N)ccc2C1=O`, which relative enzymatic activity is on record?
Answer: 1.31 ± 0.37

Question: For `CCCC[P+](CCCC)(CCCC)Cc1ccc(NC(=O)[C@H](Cc2ccc3ccccc3c2)N/C(=N/C2CCCCC2)NC2CCCCC2)cc1`, which relative enzymatic activity is on record?
Answer: 0.557 ± 0.44

Question: With `Oc1ccc(Cl)c2cccnc12` as the compound, how does the relative enzymatic activity read?
Answer: 1.16 ± 0.16

Question: For `Cl.N=C(N)n1cccn1`, which relative enzymatic activity is on record?
Answer: 0.968 ± 0.063

Question: `CC[C@H]1OC(=O)[C@H](C)[C@@H](O[C@H]2C[C@@](C)(OC)[C@@H](O)[C@H](C)O2)[C@H](C)[C@@H](O[C@@H]2O[C@H](C)C[C@H](N(C)C)[C@H]2O)[C@](C)(O)C[C@@H](C)C(=O)[C@H](C)[C@@H](O)[C@]1(C)O` was tested. Which relative enzymatic activity did it give?
Answer: 0.959 ± 0.064

Question: How did the relative enzymatic activity turn out when `CON=C(C(=O)NC1C(=O)N2C(C(=O)OCOC(=O)C(C)(C)C)=C(C=Cc3scnc3C)CSC12)c1csc(N)n1` (stereo not given) was run?
Answer: 0.659 ± 0.044

Question: For `Cc1cn(C2CC(N=[N+]=[N-])C(CO)O2)c(=O)[nH]c1=O` (stereo not given), which relative enzymatic activity is on record?
Answer: 1.01 ± 0.068

Question: How did the relative enzymatic activity turn out when `O=C(O)c1c(O)c2c([nH]c1=O)CCCC2` was run?
Answer: 0.602 ± 0.36

Question: With `O=[N+]([O-])c1ccc(O)c2ncccc12` as the compound, how does the relative enzymatic activity read?
Answer: 1.046 ± 0.004

Question: How did the relative enzymatic activity turn out when `C=C1c2cccc(O)c2C(=O)[C@@H]2C(=O)[C@]3(O)C(=O)[C@@H](C(N)=O)C(=O)[C@@H](N(C)C)[C@@H]3[C@@H](O)[C@H]12` was run?
Answer: 1.03 ± 0.034

Question: How did the relative enzymatic activity turn out when `O=C([O-])CCC(=O)OCC(NC(=O)C(Cl)Cl)C(O)c1ccc([N+](=O)[O-])cc1.[Na+]` (stereo not given) was run?
Answer: 1.01 ± 0.081

Question: Which relative enzymatic activity does the source give for `CN[C@H]1CN(c2ccc3c(=O)c(C(=O)O)cn(-c4nccs4)c3n2)C[C@@H]1OC` here?
Answer: 1.035 ± 0.0069

Question: `CN(C)c1ccc(O)c2c1C[C@H]1C[C@H]3[C@H](N(C)C)C(=O)[C@@H](C(N)=O)C(=O)[C@@]3(O)C(=O)[C@H]1C2=O` was tested. Which relative enzymatic activity did it give?
Answer: 1.11 ± 0.018

Question: With `CCn1cc(C(=O)O)c(=O)c2cc(F)c(N3CCNCC3)nc21` as the compound, how does the relative enzymatic activity read?
Answer: 0.948 ± 0.15

Question: `CC[C@H]1OC(=O)C[C@@H](O)[C@H](C)[C@@H](O[C@@H]2O[C@H](C)C[C@H](N(C)C)[C@H]2O)[C@@H](CC=O)C[C@@H](C)C(=O)/C=C/[C@]2(C)O[C@H]2[C@@H]1C` was tested. Which relative enzymatic activity did it give?
Answer: 1.02 ± 0.099

Question: How did the relative enzymatic activity turn out when `CO/N=C1\CN(c2nc3c(cc2F)c(=O)c(C(=O)O)cn3C2CC2)C[C@@H]1CN` was run?
Answer: 0.717 ± 0.047

Question: With `NCCC(O)C(=O)NC1CC(N)C(OC2OC(CN)C(O)C(O)C2O)C(O)C1OC1OC(CO)C(O)C(N)C1O.O` (stereo not given) as the compound, how does the relative enzymatic activity read?
Answer: 1.0305 ± 0.00019

Question: Which relative enzymatic activity does the source give for `CON=C(C(=O)NC1C(=O)N2C(C(=O)O)=C(C[N+]3(C)CCCC3)CSC12)c1csc(N)n1.[Cl-]` (stereo not given) here?
Answer: 0.984 ± 0.032

Question: For `CC1CCC2(C)C(C=O)=CCCC2C1(C)CC1OC(O)C(=O)C12CO2` (stereo not given), which relative enzymatic activity is on record?
Answer: 0.933 ± 0.1

Question: Which relative enzymatic activity does the source give for `CN[C@@H]1[C@H](O)[C@H](NC)[C@H]2O[C@@]3(O)C(=O)C[C@@H](C)O[C@H]3O[C@@H]2[C@H]1O` here?
Answer: 0.955 ± 0.11

Question: With `CO/N=C(\C(=O)N[C@@H]1C(=O)N2C(C(=O)O)=C(CSC(=O)c3ccco3)CS[C@H]12)c1csc(N)n1` as the compound, how does the relative enzymatic activity read?
Answer: 0.977 ± 0.095

Question: With `CC(N)O.Cc1cc(CC(C)CC(C)(C)C)n(O)c(=O)c1` (stereo not given) as the compound, how does the relative enzymatic activity read?
Answer: 1.11 ± 0.024

Question: How did the relative enzymatic activity turn out when `O=C(O)P(=O)(O)O` was run?
Answer: 0.972 ± 0.058

Question: Which relative enzymatic activity does the source give for `Cc1oc(=O)oc1CN1CCN(c2cc3c(cc2F)c(=O)c(C(=O)O)c2n3C(C)S2)CC1` (stereo not given) here?
Answer: 0.821 ± 0.066
